# Measured values taken from PubChem BioAssay AID1259422 (The Scripps Research Institute Molecular Screening Center, 2018).
# Hit rate of the full screen: of about 640,000 compounds, about 9,300 (1.5%) were called active. No stated cut-off is given here; in the data, active means inhibition above about 32%; inactive means the rest. The list comes from a sample in which actives are over-represented; it also holds similar structures and randomly drawn compounds.
# Assay: TEAD-YAP interaction inhibition, primary screen, TEAD-YAP interaction inhibitor project, luminescence, HEK-TIYL cells (AID 1259422);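 further: 0% = median of test compound wells and 100% = reference inhibitor wells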
# Settings: TEAD-Gal4/YAP UAS-luciferase luminescence, at 9.12 µM, active compounds read high
row,SMILES,inhibition
1,CNC(=O)COC(=O)c1c(Cl)cccc1Cl,-0.51% (inactive)
2,S=C(S)NCCc1c[nH]c2ccccc12,10.8% (inactive)
3,Cc1ccc(C2C=C(c3ccc(C(C)C)cc3)Nc3nnnn32)cc1 (centres undefined),-3.93% (inactive)
4,O=C(CCc1ccccc1)NCCn1ncc2c(N3CCN(c4ncccn4)CC3)ncnc21,-1.06% (inactive)
5,CSc1sc(SC)c(CO)c1CO,-4.01% (inactive)
6,Cc1ccc(Nc2nc(-c3ccc(Cl)cc3)cs2)cc1,-86.7% (inactive)
7,CCC(Oc1ccccc1)C(=O)NC(C)C (centres undefined),12.4% (inactive)
8,O=C(Cc1ccc([N+](=O)[O-])cc1)Nc1ccccc1Cl,-21.8% (inactive)
9,CC(C)[C@@H](CO)Nc1ccc2ncc(-c3ccc(O)cc3)n2n1,-7.09% (inactive)
10,Cc1nc(N2CCC(NCC(F)(F)F)CC2)nc2cc3c(cc12)CCC3,-15.4% (inactive)
11,COc1ccc2c(c1)CC(C(=O)Nc1ccc(-c3cn[nH]c3)cc1OCc1ccccc1)CO2 (centres undefined),-15.1% (inactive)
12,Cc1nc2scc(-c3cccs3)c2c(=O)n1N,4.54% (inactive)
13,O=C(Nc1ccc(Oc2ccc3ccccc3c2Cl)c(Cl)c1)c1cc2cc(Cl)ccc2oc1=O,5.28% (inactive)
14,O=C(Nc1cc(Cl)cc(Cl)c1)c1cccs1,-3.5% (inactive)
15,COCCOC(=O)c1c(C)oc2ccc(NS(=O)(=O)c3ccc(Cl)cc3)cc12,-2.27% (inactive)
16,COc1cccc(/C=N/N2CCN(Cc3ccc(C)cc3)CC2)c1,-0.53% (inactive)
17,O=C(OC1CCS(=O)(=O)C1)c1ccccc1 (centres undefined),-9.29% (inactive)
18,O=C(Nc1ccc(C23CC4CC(CC(C4)C2)C3)cc1)c1cccs1,85.4% (active)
19,COc1ccc(C(=O)Nc2nc(C(C)(C)C)cs2)c(OC)c1,-70.6% (inactive)
20,CS(=O)(=O)c1ncc(Cl)c(C(=O)Nc2ccc(Cl)c(C(F)(F)F)c2)n1,51% (active)
21,CCOC(=O)C1=C(C)N=c2s/c(=C/c3cc(Br)c(N4CCOCC4)o3)c(=O)n2C1c1ccc(OC)cc1 (centres undefined),4.11% (inactive)
22,CN(C)c1ccc(NC(=O)CSc2nc3cc4c(cc3cc2C#N)OCCO4)cc1,66.1% (active)
23,CCCOc1ccc(/C(O)=C2/C(=O)C(=O)N(CCN(C)C)C2c2ccc(Cl)cc2)cc1C (centres undefined),4.59% (inactive)
24,COc1ccccc1NC(=O)Nc1nnc(CSCc2ccc(F)cc2)s1,11.6% (inactive)

row,SMILES,inhibition
1,O=C1CN(c2ccccc2F)C(=O)CN1/N=C/c1ccccc1Cl,-10.8% (inactive)
2,COc1cc(NC(=O)CC(C)C)c(C(=O)O)cc1OC,12.1% (inactive)
3,O=C(Nc1ccc2[nH]ncc2c1)c1cccnc1OC1CCCN(Cc2ccccc2)C1 (centres undefined),-3.88% (inactive)
4,COCCNC(=O)/C=C/c1ccc(Br)cc1,-24.8% (inactive)
5,O=C(NCC1CCCN(Cc2cccn2-c2ncccn2)C1)c1n[nH]c2ccccc12 (centres undefined),33.7% (active)
6,CCOc1ccc(/C(O)=C2/C(=O)C(=O)N(CCN(CC)CC)C2c2ccc(F)cc2)cc1C (centres undefined),-0.51% (inactive)
7,Cc1cc(Nc2nc3ccccc3n3nnnc23)n(-c2ccc([N+](=O)[O-])cc2)n1,29.3% (inactive)
8,N#Cc1c(NC(=O)c2cc([N+](=O)[O-])nn2Cc2ccccc2)sc2c1CCC2,2.14% (inactive)
9,O=C1CCCN1CCCNc1nc(Nc2ccccc2)c2ncn(-c3ccsc3)c2n1,8.67% (inactive)
10,COc1ccc(/C=C2\Oc3cc(OC(=O)C4CC4)cc(C)c3C2=O)c(OC)c1OC,-17.3% (inactive)
11,COc1ccc(CNc2nc(Nc3ccc(OC)cc3)nc3cc(OC)c(OC)cc23)cc1,1.6% (inactive)
12,CCN1/C(=C/c2ccc3ccc(C)cc3[n+]2CC)Sc2ccccc21,87.4% (active)
13,CCOC(=O)c1sc2ncn(CC(=O)Nc3cccc(C(F)(F)F)c3)c(=O)c2c1C,0.34% (inactive)
14,COC(=O)c1ccc(C)c(NC(=O)Nc2cccc(Cl)c2)c1,7.6% (inactive)
15,Cc1cnc(Nc2ccncc2)nc1Nc1ccc(Oc2ccccc2)cc1,45.7% (active)
16,COc1ccc(/C=N/Nc2ncnc3nc[nH]c23)cc1OC,-5.99% (inactive)
17,Cc1cccc2c1CC(=O)NC21CCN(Cc2ccc3ccccc3c2)CC1,7.07% (inactive)
18,CC(C)N(C(=O)NCCC(=O)c1ccc(F)cc1)C(C)C,-1.1% (inactive)
19,COc1ccc(C(=O)COC(=O)COc2ccccc2C#N)c(OC)c1,7.04% (inactive)
20,O=C(CN1C(=O)[C@H]2CCCN2C(=O)c2ccccc21)NCc1ccccc1F,2.44% (inactive)
21,O=c1oc2ccccc2cc1-c1cn2c(n1)sc1cc(Cl)ccc12,62.5% (active)
22,c1ccc(-c2nc(-c3ccncc3)[nH]c2-c2ccccc2)cc1,6.95% (inactive)
23,CCOCCOC(=O)C1=C(C)NC2=C(C(=O)CC(c3cccs3)C2)C1c1ccc(OC(C)=O)cc1 (centres undefined),7.32% (inactive)
24,CC(=O)Nc1ccc(Nc2cc(C)nc(NCc3ccc4c(c3)OCO4)n2)cc1,31.4% (inactive)

row,SMILES,inhibition
1,CCC(=O)Nc1ccc(C2=NNC(=NC)SC2)cc1,-4.44% (inactive)
2,Cc1cccc(NC(=O)c2ccc(C)c(S(=O)(=O)N3CCCC3)c2)c1,-31.9% (inactive)
3,CCOC(=O)C1=C(Cl)c2ccccc2NC1Cl (centres undefined),2.33% (inactive)
4,CCN(C(=O)COc1ccc(Cl)cc1)c1nnc(-c2cccnc2)s1,-11.5% (inactive)
5,Cc1c(Cl)cccc1NC(=O)c1cnn2c(C(F)(F)F)cc(-c3ccco3)nc12,0.28% (inactive)
6,Cc1ccc(C)c(C(=O)NCc2nc(-c3ccccc3)no2)c1,9.38% (inactive)
7,CC(C)n1c(C2COc3ccccc3O2)nc2ncc(-c3ccncc3)cc21 (centres undefined),33% (active)
8,Cc1nnc(NS(=O)(=O)c2ccc([N+](=O)[O-])cc2)s1,-10.9% (inactive)
9,COc1cccc(CCC(=O)N2CCC(CCC(=O)N(C)Cc3ccccc3)CC2)c1,4.53% (inactive)
10,O=C(NCc1ccc2c(c1)OCO2)c1cccnc1SCc1cccc(Br)c1,10.6% (inactive)
11,O=C(Nc1nc(-c2ccc(F)cc2)cs1)c1cc([N+](=O)[O-])ccc1Cl,42% (active)
12,CCC(=O)N(Cc1ccco1)Cc1cc2cc3c(cc2[nH]c1=O)OCCO3,-9.49% (inactive)
13,CCNCC(=O)Nc1ccc(NC(C)=O)cc1,5.37% (inactive)
14,COc1ccc(CNCc2cc(-c3ccccc3)cn3nnnc23)cc1,16% (inactive)
15,CCOc1ccc(Br)cc1CSC(=N)N,55.7% (active)
16,C=CCOC(=O)c1sc(N2C(=O)C(=O)/C(=C(/O)c3ccccc3)C2c2ccc(C)cc2)nc1C (centres undefined),7.19% (inactive)
17,CC(C)N1CCC(N2CCN(Cc3nc(-c4ccccc4)cs3)CC2CCO)CC1 (centres undefined),-5.11% (inactive)
18,CC(C)(C)c1cc(C(=O)N/N=C/c2c(O)ccc3ccccc23)n[nH]1,-0.43% (inactive)
19,COc1ccccc1NC(=O)N1CCC2(CC1)OCc1cc(SC)cc(C)c1O2,1.69% (inactive)
20,COc1ccccc1N1CCN(C(=O)COc2ccc(Cl)cc2C)CC1,58.5% (active)
21,COc1cc(OC)c(OC)cc1CN1CCN(c2ccccc2F)CC1,2.95% (inactive)
22,CCOC(=O)c1sc2nc(C)nc(N3CCCCC3)c2c1C,-2.79% (inactive)
23,Cc1cc(N2CCCCC2)nc(NCCNC(=O)C2CCCO2)n1 (centres undefined),42.3% (active)
24,OCc1cccc(-c2cnn3c(NCc4cccs4)ccnc23)c1,102% (active)

row,SMILES,inhibition
1,CCOc1ccc2cc(C#N)c(SCC(=O)NCc3ccc(OC)cc3)nc2c1,3.49% (inactive)
2,CCc1ccc(N/C(SCc2cccc([N+](=O)[O-])c2)=C(/C#N)C(=O)NCc2ccco2)cc1,-0.35% (inactive)
3,CCN(CC)CCNC(=O)c1c(CSc2ccccc2)n(C)c2cc(Br)c(OC)cc12,6.43% (inactive)
4,CCC(C)c1ccccc1NC(=O)CN(C)CC(=O)Nc1ccccc1SC (centres undefined),36.5% (active)
5,CC(=O)Nc1nc(-c2ccc(C)c(C)c2)cs1,-61.1% (inactive)
6,CCOC(=O)C1CCN(S(=O)(=O)c2cc(Br)ccc2OCC)CC1,0.17% (inactive)
7,COc1ccccc1N1CCN(CC(O)COc2ccc(C#N)cc2)CC1 (centres undefined),0.33% (inactive)
8,O=C(c1n[nH]c(=O)c2ccccc12)N1CCN(Cc2ccccc2)CC1,-7.02% (inactive)
9,CCOc1ccccc1C1CC(=O)NC2=C1C(=O)CC(c1ccccc1Cl)C2 (centres undefined),36.2% (active)
10,c1ccc2c(-c3nc(NC4CC4)c4ncn(-c5ccsc5)c4n3)csc2c1,13.5% (inactive)
11,Cc1ccc(CNC(=O)C(=O)N/N=C/c2ccccc2I)cc1,-10.4% (inactive)
12,CCCCCCCc1ccc(C(=O)Oc2ccc(Br)cc2)cc1,8.27% (inactive)
13,COc1ccc(Nc2nc(C)nc3sc(C)cc23)c(OC)c1,46% (active)
14,c1ccc(-n2ncc3c(Oc4cccc5cccnc45)ncnc32)cc1,42.7% (active)
15,CCn1c(N=Nc2c(O)[nH]c3ccccc23)nc2c1c(=O)n(C)c(=O)n2C,6.12% (inactive)
16,CC(C)CCNS(=O)(=O)c1ccc2[nH]c3nc4nc(-c5ccc(Br)cc5)cn4nc3c2c1,6.91% (inactive)
17,c1ccc(CNc2nc(Nc3cccnc3)nc3c2ncn3-c2ccccc2)cc1,25.2% (inactive)
18,CCCOC(=O)c1[nH]c2c(c1C)C(=O)CC(c1cccs1)C2 (centres undefined),54.8% (active)
19,N=C1C(c2nc3ccccc3s2)=C(O)CN1c1cccc(F)c1,31.9% (active)
20,COCc1cc(C(C)=O)ccc1OCC(=O)c1cc(C)n(-c2ccc(F)cc2)c1C,-1.2% (inactive)
21,O=C(Nc1ccc(Oc2ccccc2)cc1)c1ccc(F)c(S(=O)(=O)N2CCc3ccccc3C2)c1,-0.62% (inactive)
22,CC(C)Cn1c(C2CC(=O)N(c3ccccc3)C2)nc2ccccc21 (centres undefined),3.79% (inactive)
